Values joined by “and” are separate entries in the source; they are usually repeats but may differ in a detail not shown here. Identical values can stand only once. About 79,000 compounds went through this panel and 15% of them were active in at least one assay; those are over-represented in the sample as a whole. Some compounds were tested as several samples or in several runs, with calls that do not always agree. Active and inactive are the calls of the source. No stated cut-off is given here; in the data, active means growth inhibition above about 70%; inactive means the rest.
Experiments:
[1] = NCI Yeast Anticancer Drug Screen. Data for the rad50 strain (AID 155);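 further: 0% = growth of vehicle-only cultures of the same strain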; details: S. cerevisiae rad50 strain growth inhibition; at 50.0 µM; stronger effect = higher value
Method in brief: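 Yeast carrying a defined DNA repair defect were exposed to test compounds, and growth was compared with vehicle-treated controls to give percent inhibition.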

[2] = NCI Yeast Anticancer Drug Screen. Data for the mec2-1 strain (AID 157); details: S. cerevisiae mec2-1 strain, at 50.0 µM, stronger effect = higher value
Method in brief: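 Mutant yeast (mec2-1) grown with compound; growth inhibition relative to vehicle control reported.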

[3] = NCI Yeast Anticancer Drug Screen. Data for the sgs1 mgt1 strain (AID 161);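 further: 0% = growth of cultures given vehicle only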; details: S. cerevisiae sgs1 mgt1 strain, at 50.0 µM, stronger effect = higher value
Method in brief: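 Compounds are added to genetically altered yeast, and growth is compared with cultures given vehicle alone to give percent inhibition.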

[4] = NCI Yeast Anticancer Drug Screen. Data for the cln2 rad14 strain (AID 165);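 further: 0% = growth equal to vehicle treated cultures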; details: S. cerevisiae cln2 rad14 strain, at 50.0 µM, stronger effect = higher value
Method in brief: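 Readout is yeast growth inhibition versus vehicle-treated controls, using a strain with cln2 and rad14 alterations exposed to compound.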

[5] = NCI Yeast Anticancer Drug Screen. Data for the bub3 strain (AID 167); details: S. cerevisiae bub3 mutant strain, at 50.0 µM, stronger effect = higher value
Method in brief: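 Compounds were applied to a genetically altered yeast strain carrying a cell-cycle control defect. Growth inhibition was scored against vehicle-treated controls.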

[6] = NCI Yeast Anticancer Drug Screen. Data for the mlh1 rad18 strain (AID 175); details: S. cerevisiae mlh1 rad18 strain growth inhibition; at 50.0 µM; stronger effect = higher value
Method in brief: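 Genetically defined yeast (DNA repair-deficient) exposed to compounds; growth inhibition determined relative to vehicle.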

Measured: growth inhibition

CCOC(=O)C(C)(C)C(OP(=S)(OCC)OCC)=C(C)C
inactive: [1] 4.6% | [2] 12.4% | [3] 12.7% | [4] 23.8% | [5] 18% | [6] 7.15%

COc1cc2c(cc1OC)C13CCN4CC5=CCOC(CC(=O)O)C(C5CC41)C3N2 (stereo not drawn)
91.8% (active) and 10.6% (inactive): [4]
inactive: [1] 14.2% and -40.6% | [2] 26.1% and -27.1% | [3] 47.1% and -32.6% | [5] -18.6% and -38.2% | [6] 3.35% and -34.1%

COC(=O)C1C2CCCN2OC1(C)CO (stereo not drawn)
inactive: [1] -2.6% | [2] 12.5% | [3] 12.4% | [4] 2.45% | [5] 12.9% | [6] 2.1%

[CH3][Sn]([CH3])([CH3])[O]C(=O)C(O)c1ccccc1 (stereo not drawn)
inactive: [1] 11.6% | [2] -7.7% | [3] 5.1% | [4] 9.4% | [5] -0.05% | [6] -2.3%

O=c1cccc2n1CC1CNC[C@H]2C1
inactive: [1] 16.6% | [2] 9.5% | [3] 5.8% | [4] 7.75% | [5] 12.6% | [6] -4.85%

c1ccc([As]2[As](c3ccccc3)[As](c3ccccc3)[As]2c2ccccc2)cc1 (stereo not drawn)
active: [1] 99.5% | [2] 99.8% | [3] 99.8% | [4] 98.1% | [5] 99.2% | [6] 99.5%

Cc1cccc(C)c1OCC1=NCCN1
inactive: [1] 4.75% | [2] 14.3% | [3] 0.1% | [4] -55.6% | [5] 5.5% | [6] -13.1%

CCOC(=O)N=C=O
inactive: [1] -17.8% | [2] 4.7% | [3] -15.7% | [4] 11.9% | [5] -3.1% | [6] -1.85%

O=Cc1cn(CCCCCCCCCCCCn2cc(C=O)c3ccccc32)c2ccccc12
inactive: [1] -2.75% | [2] -10.8% | [3] 0.25% | [4] -5.55% | [5] 7.35% | [6] -12.8%

C(#Cc1ccccc1)c1ccccc1.[C-]#[O+].[C-]#[O+].[C-]#[O+].[C-]#[O+].[C-]#[O+].[C-]#[O+].[Co].[Co]
inactive: [1] 42.4% | [2] 28.1% | [3] 42.4% | [4] -3.55% | [5] 5.2% | [6] 53.2%

NNC(=S)S
inactive: [1] 27.9% and -11.3% and -7.8% | [2] 26.1% and -14.6% and -8.5% | [3] 6.1% and -1.65% and -21.6% | [4] 22.2% and -24.2% and -21.7% | [5] 26.2% and 9.35% and -27% | [6] 5.3% and -2.15% and -45.4%

CCN1CCC(O)(c2ccccc2)C(C(=O)c2ccccc2)C1 (stereo not drawn)
inactive: [1] 5.15% | [2] -17.1% | [3] 5.3% | [4] 20.7% | [5] -10.9% | [6] 16.4%

NCCN.O=C([O-])C(=O)[O-].O=C([O-])C(=O)[O-].[Co+3].[K+]
inactive: [1] 0.2% | [2] -8.5% | [3] 10.2% | [4] 16.8% | [5] 5.1% | [6] -2.4%

FC(F)(F)c1ccc(Cl)c(NC2=NCCS2)c1
inactive: [1] 14.2% | [2] 24.8% | [3] 19.4% | [4] 11.2% | [5] 11% | [6] 20.2%

c1ccc2c(c1)cc1ccc3cccc4ccc2c1c34
inactive: [1] -6.9% | [2] -14.9% | [3] 7.15% | [4] 15.5% | [5] 14.4% | [6] 9.9%

O=C(O)C(C(=O)O)P(=S)(S)c1ccccc1 (stereo not drawn)
inactive: [1] -2.1% | [2] 8.6% | [3] -2.75% | [4] 1.15% | [5] 35.3% | [6] 14.5%

COc1ccc(CC(N)c2ccccc2)cc1OC (stereo not drawn)
inactive: [1] -15.3% | [2] 23.9% | [3] -8.85% | [4] -21.1% | [5] -1.55% | [6] -29.1%

O=S(=O)(O)O/N=C(\Cc1ccccc1)SC1OC(CO)C(O)C(O)C1O (stereo not drawn)
inactive: [1] -2.45% | [2] -7.1% | [3] -2.55% | [4] -7% | [5] -0.75% | [6] -3.25%

CCC1(CC)C(=O)C=CNC1=O
inactive: [1] 17.6% | [2] -20.6% | [3] 11.7% | [4] 1.1% | [5] -8.15% | [6] 8.15%

CN1CC(NC(=O)N(CCCl)N=O)CC2c3cccc4c3c(cn4N=O)CC21 (stereo not drawn)
inactive: [1] 17.8% | [2] 10.6% | [3] 21.4% | [4] 18.6% | [5] -3.7% | [6] 52.1%

CSP(=S)(SC)SC
inactive: [1] 24% | [2] -5.7% | [3] 13.4% | [4] 22.1% | [5] -7.95% | [6] -15.8%

COc1ccc(C(=O)C(CC2C(=O)NC(=O)NC2=O)c2ccc(OC)cc2)cc1 (stereo not drawn)
inactive: [1] -7.65% | [2] -8.65% | [3] -22.9% | [4] -17.1% | [5] -19.1% | [6] -19.1%

CCC1(CC)C(=O)NC(=O)N(C)C1=O
inactive: [1] 33.4% | [2] 10.2% | [3] 31.5% | [4] 28.8% | [5] 8.25% | [6] 24.7%

CC(=O)c1ccccc1N=Nc1ccc(N(CCCl)CCCl)cc1
inactive: [1] -9.5% | [2] -5.5% | [3] 0.15% | [4] 18% | [5] 15.2% | [6] -0.05%

CC1(C)OP23(NC(=O)OC2(C(F)(F)F)c2ccccc2O3)OC1(C)C (stereo not drawn)
inactive: [1] -14.6% | [2] -13.5% | [3] -40.5% | [4] -4.1% | [5] -41.6% | [6] -27.4%

COc1cccc(C)c1C1CC2CCCN2O1 (stereo not drawn)
inactive: [1] 16.6% | [2] 5.5% | [3] 5.95% | [4] 9.4% | [5] 14.7% | [6] 5.3%

CCN(CC)CCN1CC2CCCCC2C1 (stereo not drawn)
inactive: [1] 4.25% | [2] 0.35% | [3] 1% | [4] 5.45% | [5] 11.6% | [6] 3%

CN(Cc1ccccc1)CC(O)c1ccccc1Cl (stereo not drawn)
inactive: [1] -0.75% | [2] -2.7% | [3] 21.4% | [4] -28.2% | [5] 13.3% | [6] 25.1%

NC(=S)Nc1ccccc1
inactive: [1] 9.75% | [2] -18% | [3] -24.4% | [4] -11.1% | [5] 8.65% | [6] 5.6%

O=C(O)CCCC1CCCCC1.[Ni]
inactive: [1] -6.95% | [2] 14.8% | [3] -2.1% | [4] 16% | [5] -10.8% | [6] -18.6%

CC1C(=O)OC2CC[N+]3([O-])CC=C(COC(=O)C(C)(O)C1(C)O)C23 (stereo not drawn)
inactive: [1] -0.6% | [2] -37.2% | [3] -14.7% | [4] -5.25% | [5] -9.25% | [6] -84.4%

Oc1ccc(Cc2ccc(O)cc2)cc1
inactive: [1] -0.2% | [2] -3.4% | [3] -0.3% | [4] -16.3% | [5] -3.1% | [6] 5.85%

CC(C)CNP(=S)(NCC(C)C)c1ccccc1
inactive: [1] 4.5% | [2] 12.9% | [3] 6.7% | [4] 5.55% | [5] 18.9% | [6] 21.3%

CC(=O)OC1(C)CC(C)C(=O)C(C(O)CC2CC(=O)NC(=O)C2)C1 (stereo not drawn)
active: [1] 92.8% | [2] 94.3% | [3] 93.7% | [4] 92.2% | [5] 93.3% | [6] 92.3%

CC(Cl)CN(CC(C)Cl)c1ccc(-c2ccccc2)cc1 (stereo not drawn)
inactive: [1] 5.25% | [2] -13.8% | [3] 12.7% | [4] 18% | [5] -5% | [6] -30.9%

Nc1n[nH][nH]c1=O
inactive: [1] -29.5% | [2] -26.1% | [3] -13.9% | [4] -20.4% | [5] -0.7% | [6] -12.1%

Cc1ccc(NC2=NCCS2)cc1Cl
inactive: [1] 3.05% | [2] 7.15% | [3] 12.1% | [4] 10.8% | [5] 10.2% | [6] 16.1%

c1cc[c]([Ge]([c]2ccccc2)[c]2ccccc2)cc1.c1cc[c]([Ge]([c]2ccccc2)[c]2ccccc2)cc1
inactive: [1] 7.75% | [2] 1.45% | [3] -1.7% | [4] -4% | [5] 4.8% | [6] -3.65%

Reference: PubChem BioAssay (NCI)
